High-throughput results as filed in PubChem BioAssay.
IL1B secr inh – qHTS for Inhibitors of Inflammasome Signaling: IL-1-beta AlphaLISA Primary Screen | 360,000 compounds, 4.7% hits | activity change, % at 57.5 µM | THP-1 LPS/ATP IL-1B secretion, AlphaLISA, 16 h; hits give low values; in the data active means activity change below about -50%; inconclusive means mostly about -30% to -49%
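Secreted IL-1B measured by AlphaLISA bead assay after 16 h compound exposure of THP-1 cells; compounds (final up to 57.5 uM) added 1 h before LPS (250 ng/mL) and ATP (1.25 mM) stimulation; lower signal means less secretion.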
TDP1 cell noCPT – qHTS for Inhibitors of human tyrosyl-DNA phosphodiesterase 1 (TDP1): qHTS in cells in absence of CPT. DT40 Tdp1-/- hTDP1 cells, no CPT, ATP luminescence, 48 h. Potency, µM (titrated, usually from 46.2 µM), most hits filed as inhibitors. 420,000 compounds, 15% hits; further: nearly all actives have a fitted effect of over 55% in size
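Chicken DT40 Tdp1-/- cells stably complemented with human TDP1 were seeded at 400 cells/well with DMSO in place of 20 nM camptothecin. After compound pinning, cells grew at least 48 hr at 37 °C; viability read by CellTiter-Glo luminescence.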
TDP1 cell CPT – qHTS for Inhibitors of human tyrosyl-DNA phosphodiesterase 1 (TDP1): qHTS in cells in presence of CPT | chicken DT40 Tdp1-/-;hTDP1 cells + 20 nM CPT, ATP luminescence, 48 h | Potency, µM (titrated, usually from 46.2 µM), usual class: inhibitors | 420,000 compounds, 12% hits | AID 686979, 2013; further: nearly all actives have a fitted effect of over 55% in size
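Cell growth measured by CellTiter-Glo luminescence after a minimum 48 h, 37 C compound exposure with 20 nM CPT in Tdp1-knockout DT40 cells stably expressing hTDP1, seeded 400/well; qHTS titration format.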
TDP1 inh – qHTS Assay for Inhibitors of Tyrosyl-DNA Phosphodiesterase (TDP1). Tyrosyl-DNA phosphodiesterase 1 (Homo sapiens), Q9NUW8. AID 485290, 2010. Potency, µM (series often up to 130 µM), usual class: inhibitors. recombinant TDP1, AlphaScreen DNA substrate cleavage. 350,000 compounds, 0.28% hits; further: nearly all actives have a fitted effect of over 40% in size
Target sequence (Q9NUW8 whole entry, looked up): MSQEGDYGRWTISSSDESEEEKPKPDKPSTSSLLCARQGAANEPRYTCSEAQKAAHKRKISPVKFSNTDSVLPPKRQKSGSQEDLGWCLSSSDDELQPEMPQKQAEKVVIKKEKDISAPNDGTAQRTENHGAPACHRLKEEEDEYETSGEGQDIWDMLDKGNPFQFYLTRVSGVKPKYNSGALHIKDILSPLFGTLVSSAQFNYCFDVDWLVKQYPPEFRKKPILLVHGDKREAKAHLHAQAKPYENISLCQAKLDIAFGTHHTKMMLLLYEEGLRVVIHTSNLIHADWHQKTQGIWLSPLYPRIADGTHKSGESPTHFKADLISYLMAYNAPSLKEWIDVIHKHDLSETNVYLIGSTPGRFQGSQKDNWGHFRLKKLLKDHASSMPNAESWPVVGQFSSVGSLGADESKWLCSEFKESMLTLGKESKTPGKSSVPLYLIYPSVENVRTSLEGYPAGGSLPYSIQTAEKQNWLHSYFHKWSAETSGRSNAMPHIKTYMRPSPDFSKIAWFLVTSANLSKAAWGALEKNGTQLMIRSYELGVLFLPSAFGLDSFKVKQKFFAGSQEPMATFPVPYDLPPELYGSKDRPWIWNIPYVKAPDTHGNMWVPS
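AlphaScreen read-out: signal falls as enzyme removes the 3' tyrosine-FITC from a 5'-biotinylated DNA oligo (15 nM, 5 min, RT). Enzyme was E. coli-made recombinant Tdp1 at 1 nM, exposed to compound for 15 min beforehand; beads 10 ug/ml, 10 min.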
ELG1 DNA repair – qHTS screen for small molecules that inhibit ELG1-dependent DNA repair in human embryonic kidney (HEK293T) cells expressing luciferase-tagged ELG1; HEK293T ELG1-luciferase reporter, luminescence, 16 h; DNA damage induced by 5-fluorouridine; Potency, µM (series often up to 46.1 µM), most hits filed as inhibitors; 330,000 compounds, 2.3% hits; AID 504467, 2011; further: nearly all actives have a fitted effect of over 55% in size
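DMSO vehicle served as the neutral condition. Each well held 2,000 cells given 5-fluorouridine plus compound; after 16 hr at 37 °C/5% CO2, ONE-Glo was added and luciferase measured 30 min later.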
Giardia kill – Small Molecules that selectively kill Giardia lamblia: qHTS; Giardia lamblia trophozoite viability; 340,000 compounds, 0.15% hits; AID 540267, 2011; activity change, % at 7.66 µM, hits read low; in the data active means activity change below about -80%; inconclusive means between about -30% and that limit;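 further: parasites exposed to compound for two days anaerobically before the ATP read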
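Each well holds 100 Giardia trophozoites and compound. After two days (48 hrs) at 37 deg C in anaerobic conditions, ATP is quantified by luminescence.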
A number is an active result; . = inactive; ? = inconclusive; / = no result shown; [ ] = remark or other dose. In the library only some 19% were active in any assay of this set; here they are far more common. Unless noted, the call rests on the fitted dose curve; in most records, active means well fitted curve in the direction sought with a large enough effect; inconclusive means small, poorly fitted or top-dose-only effect, or another doubt; inactive means no such curve, though single readings can be large; an effect the other way counts as inactive or inconclusive.

SMILES	IL1B secr inh	TDP1 cell noCPT	TDP1 cell CPT	TDP1 inh	ELG1 DNA repair	Giardia kill
Cc1cc(C)cc(NC(=O)CSc2nncn3c2cc2occc23)c1	/	?	.	.	/	/
COc1cccc(C2c3c(C)nn(-c4ccc([N+](=O)[O-])cc4)c3N=C3C(=O)Nc4ccccc4N32)c1 (stereo not given)	.	5.8µM	13µM	.	?	.
CC(C)(C)OC(=O)N1CCC(c2c(C(=O)N3CCc4ccccc4C3)cnn2-c2ccc(Cl)cc2)CC1	/	?	?	.	/	/
O=C(c1ccc(F)cc1)N1CCN(c2cc(N3CCCCC3)c(F)cc2[N+](=O)[O-])CC1	-83	?	?	.	.	.
COc1ccc(C(=O)n2c(-c3ccco3)nc3ccccc32)cc1	.	4.11µM	6.51µM	.	?	.
O=C(Nc1ccc([N+](=O)[O-])cc1)Nc1ccc(N2CCOCC2)c2nonc12	?	23.1µM	20.6µM	.	.	.
COc1cccc(-c2cn3c(n2)sc2cc(C(=O)NCc4cccs4)ccc23)c1	/	6.5µM	13µM	.	/	/
COc1ccc(NC(=O)c2cn(CC(C)C)c(=O)c3cc(OC)c(OC)cc23)cc1Cl	/	21µM	21µM	.	/	/
CCN(CC)S(=O)(=O)c1ccc2c(c1)c(=O)c(C(=O)NCCCN(C)c1ccccc1)cn2C	.	?	.	.	?	.
O=C(/C=C/c1ccccc1[N+](=O)[O-])N1CCN(c2ccccc2F)CC1	.	.	?	.	.	.
Cc1ccccc1N=Cc1c(O)n(-c2nccs2)c(=O)c2ccccc12	-55	?	?	.	21µM	.
O=C(CCC1N=C2c3ccccc3N=C(SCc3ccc(F)cc3)N2C1=O)N1CCN(c2ccccc2)CC1 (stereo not given)	/	26µM	?	.	/	/
CC(OC(=O)c1ccccc1Oc1ccccc1)C(=O)NC1CC1 (stereo not given)	.	?	?	.	?	.
O=c1cc(-c2ccccc2)[nH]c2nc3ccccc3n12	.	9.2µM	9.2µM	.	?	?
COC(=O)c1ccccc1NC(=O)CN1CCN(C23CC4CC(CC(C4)C2)C3)CC1	.	?	29.1µM	.	?	.
COc1cc2c(cc1OC)CN(C(=O)/C=C/c1cc(OC)c(OC)c(OC)c1)CC2	.	9.2µM	?	/	?	.
Cc1nn(Cc2ccc([N+](=O)[O-])cc2)c(=O)n1-c1ccccc1	.	.	.	.	.	.
O=C(CSc1nc2ccccc2c(=O)n1-c1ccc(F)cc1F)c1c[nH]c2ccccc12	?	?	?	.	?	.
CCCCn1nnnc1C(c1cc2ccccc2o1)N(CCC#N)Cc1ccccc1 (stereo not given)	.	?	16µM	/	/	/
CCOc1ccc(Nc2oc(-c3ccc(COc4ccccc4C)o3)nc2C#N)cc1	/	?	?	.	/	/
COCCCNC(=O)c1cn(CC(C)C)c(=O)c2c1c1ccccc1n2C	.	.	?	.	.	.
COc1ccc(CC(=O)Nc2nc(-c3cc(OC)ccc3OC)cs2)cc1	-88	?	?	.	?	.
CCCCCCCCN1C(=O)[C@H](CC(=O)NCCCCc2ccccc2)C[C@@]2(C(=O)OC)CCCCC=C12	.	?	?	/	/	/
O=C(NCC(c1ccc(F)cc1)N1CCOCC1)c1cccnc1Sc1ccccc1 (stereo not given)	.	?	.	.	.	.
C=CCn1c(SCc2csc(-c3ccc(Cl)cc3)n2)nnc1-c1ccccc1OC	.	?	23.1µM	.	?	.
SMILES	IL1B secr inh	TDP1 cell noCPT	TDP1 cell CPT	TDP1 inh	ELG1 DNA repair	Giardia kill
O=C(CC1CCCC1)N1CCN(S(=O)(=O)c2cccc(Br)c2)CC1	.	?	18µM	/	/	/
CCOc1ccc(CCNC(=O)CCNC(=O)c2ccc(Br)cc2)cc1OCC	.	.	.	.	.	.
COc1ccccc1NC(=O)CN1CCN(CC(=O)Nc2ccc(F)cc2F)CC1	.	.	.	/	?	.
Cc1ccc(C(=O)NCCSc2c[nH]c3ccccc23)cc1C	/	?	?	.	/	/
COc1ccc(NC(=O)C2CCC(CNS(=O)(=O)c3ccc(Br)s3)CC2)cc1OC (stereo not given)	/	.	.	.	/	/
CC1=NN(C(=O)c2cccnc2)C(O)(C(F)(F)F)C1 (stereo not given)	.	.	.	.	.	.
COc1ccc(NC(=O)/C=N/O)cc1	.	.	.	.	.	.
CCOC(=O)c1cc(CC)sc1/N=C/c1c(O)ccc2ccccc12	.	?	.	.	.	.
Cc1nc2ccccc2n1CC(O)Cn1c(C(F)(F)F)nc2ccccc21 (stereo not given)	.	?	.	.	?	.
COc1ccc2c(c1)CCc1c-2n[nH]c1C(=O)NCCC(C)C	-60	?	?	/	?	.
CN1CC(=O)Nc2cc(C(=O)O)ccc21	/	.	.	.	/	/
CCS(=O)(=O)c1ncc(Cl)c(C(=O)N2CCN(c3cccc(Cl)c3)CC2)n1	/	0.206µM	0.259µM	.	/	/
COc1ccc(C(=O)/C=C/c2cc(C(=O)O)cc3c2OCOC3)c(O)c1	-94	23µM	?	.	?	.
Cn1c(=O)c(=O)n(C)c2cc(S(=O)(=O)NCCOc3ccccc3Cl)ccc21	.	.	.	.	.	.
Cc1cnc(C(=O)OCC(=O)c2c[nH]c3ccccc23)cn1	.	.	.	.	.	.
CCN(c1ccccc1)S(=O)(=O)c1ccc2c(c1)CC(C)N2C(=O)C1CC1 (stereo not given)	.	.	?	.	.	.
COc1ccc2cc1Oc1ccc(cc1)C[C@H]1c3c(cc4c(c3Oc3cc5c(cc3OC)CCN(C)[C@@H]5C2)OCO4)CCN1C	?	5.8µM	6.5µM	.	.	.
O=C(CS(=O)(=O)c1nc(-c2ccc(Cl)cc2)cn1-c1ccccc1)Nc1cccc(Cl)c1	/	?	23µM	.	/	/
Cc1csc(NC(=O)Cc2coc3cc(C)c(C(C)C)cc23)n1	?	16µM	13µM	.	?	.
CCOC(=O)/C(=N\Nc1ccccc1Cl)N(C)C1CCCCC1	.	.	.	.	.	.
CSc1nc(C(=O)N2CCCC(C(=O)c3ccc(Cl)cc3)C2)cs1 (stereo not given)	.	?	?	.	.	.
c1ccc(CN2CCN(CCOCCOc3ccc4c(c3)CCC4)CC2)cc1	-60	23µM	?	.	.	.
